Here are results for 10 compounds from PubChem BioAssay (Tox21).

Several values for one entry are separate records, joined by “and”; a condition that tells them apart may be missing. Identical values can stand only once. Records with an inconclusive call do not appear. Some structures have more than one record in an assay (separate samples or runs), and their calls can disagree. Activity calls are given as the source filed them. Unless noted, calls follow the shape of the full dose curve.

Assay [1] is described as follows: Nuclear factor erythroid 2-related factor 2/antioxidant responsive element (Nrf2/ARE) small molecule agonists: qHTS cell viability counter screen in human keratinocytes (AID 1919968; active = well fitted curve in the direction sought with a large enough effect in the repeat runs; an effect the other way counts as inactive or inconclusive; also: nearly all actives have a fitted effect of over 55% in size; also: potency is read from the fitted curve at half-maximal effect). Summed up: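 Viability counter-screen: KeratinoSens reporter cells, DMSO-delivered compounds, 23 h at 37 C, CellTiter-Fluor fluorescence.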
A general note: qHTS replaces the single test concentration by a dilution series.

The target of assay [2] is Gonadotropin-releasing hormone receptor (Homo sapiens) (UniProt P30968). In words: Human gonadotropin-releasing hormone receptor (GnRHR) small molecule agonists, calcium flux assay in GnRHR-HEK293 cells (AID 1920063). Also: nearly all actives have a fitted effect of over 35% in size. Also: potency is read from the fitted curve at half-maximal effect. Summed up: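 Tox21-format agonist screen using human GnRHR-expressing HEK293 cells and a fluorescent calcium dye; kinetic 3-min fluorescence reading after compound addition, 15-point concentration series run in triplicate.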
Chain of Gonadotropin-releasing hormone receptor (Homo sapiens) (P30968 whole entry, looked up): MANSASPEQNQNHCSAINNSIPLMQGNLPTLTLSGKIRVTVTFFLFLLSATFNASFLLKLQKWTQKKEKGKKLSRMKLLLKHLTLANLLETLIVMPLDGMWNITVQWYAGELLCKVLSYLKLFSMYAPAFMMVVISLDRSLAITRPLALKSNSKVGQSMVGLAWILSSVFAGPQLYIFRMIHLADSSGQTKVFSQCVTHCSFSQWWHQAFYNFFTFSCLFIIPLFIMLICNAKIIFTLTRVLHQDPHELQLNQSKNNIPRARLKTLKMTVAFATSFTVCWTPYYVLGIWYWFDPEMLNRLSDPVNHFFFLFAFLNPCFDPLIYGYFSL
A general note: Calcium assays in cells follow changes in intracellular calcium, usually with a dye or a luminescent sensor.

The nature of assay [3]: G protein-coupled receptor (GPCR) small molecule agonists, calcium flux assay: HEK293 wild type cell line counter screen (AID 1920065). The method in brief: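 In this agonist-mode screen, ATP is the positive control and DMSO the vehicle. Cells grow 18 h before a 1 h dye incubation at 37 C; signal is taken at Ex/Em 480/540 over 3 min.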
Assay [4] is described as follows: p53 small molecule agonists, cell-based qHTS assay with human liver microsomes (AID 1963577). Summed up:
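p53RE-bla cells, 4,000/well, compound added after 5 h, with human liver microsomes 0.5 mg/mL and NADPH 0.5 mg/mL final; 16 h at 37 C, then LiveBLAzer 2 h RT, fluorescence.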

Assay [5] can be described thus: p53 small molecule agonists, cell-based qHTS assay with rat liver microsomes (AID 1963578). The method in brief: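 p53RE-bla cells, 4,000/well, pre-incubated 5 h, then given compounds plus rat liver microsomes (0.5 mg/mL final) and NADPH (0.5 mg/mL final). Incubation 16 h at 37 C; beta-lactamase reporter read by LiveBLAzer fluorescence after 2 h at room temperature.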

Assay [6] can be described thus: p53 small molecule agonists, cell-based qHTS assay with human liver microsomes: qHTS cell viability counter screen (AID 1963579). Also: nearly all actives have a fitted effect of over 45% in size. Also: potency is read from the fitted curve at half-maximal effect. Summed up:
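p53RE-bla cells, 4,000/well, dosed 5 hours after plating, with human liver microsomes (0.5 mg/mL final) plus NADPH (0.5 mg/mL final), 16 hours at 37 C. Viability read as CellTiter-Glo luminescence after 30 min at room temperature.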

A short description of assay [7]: p53 small molecule agonists, cell-based qHTS assay with rat liver microsomes: qHTS cell viability counter screen (AID 1963580). Also: nearly all actives have a fitted effect of over 45% in size. The method in brief: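 In HCT-116 cells carrying a p53 response element-bla reporter, compounds were metabolically activated in situ by rat liver microsomes with NADPH over 16 h. Cell ATP content then served as the cytotoxicity measure.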

The nature of assay [8]: p53 small molecule agonists, cell-based qHTS assay: qHTS cell viability counter screen (AID 1963581). Also: nearly all actives have a fitted effect of over 45% in size. Summed up: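 Compounds are pinned onto HCT-116 p53RE-bla cells and left 16 h at 37 C. Following the reporter FRET read, ATP is quantified by CellTiter-Glo luminescence after 30 min at room temperature.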
Assay [9] is described as follows: p53 small molecule agonists, cell-based qHTS assay (AID 1963582; active = well fitted activation curve with a large enough effect in the signal ratio in the repeat runs, not every such curve was filed as active; the % refers to the signal ratio). The method in brief: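 Agonist activity was scored from beta-lactamase FRET fluorescence in p53RE-bla cells treated 16 h at 37 C with compounds in DMSO, substrate incubation being 2 h at room temperature.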
Assay [10] deals with 5-hydroxytryptamine receptor 2A (Homo sapiens) (UniProt P28223). In words: 5-hydroxytryptamine receptor 2A (HTR2A) small molecule antagonists, cell-based qHTS assay (AID 1963586). Also: nearly all actives have a fitted effect of over 45% in size. Also: potency is read from the fitted curve at half-maximal effect. The method in brief: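 Antagonist-mode intracellular calcium assay: DOI (4 nM) added after 5 min compound pre-incubation at room temperature to dye-loaded HTR2A-CHO cells. Fluorescence followed for 3 min, sampled every second.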
Chain of 5-hydroxytryptamine receptor 2A (Homo sapiens) (P28223 whole entry, looked up): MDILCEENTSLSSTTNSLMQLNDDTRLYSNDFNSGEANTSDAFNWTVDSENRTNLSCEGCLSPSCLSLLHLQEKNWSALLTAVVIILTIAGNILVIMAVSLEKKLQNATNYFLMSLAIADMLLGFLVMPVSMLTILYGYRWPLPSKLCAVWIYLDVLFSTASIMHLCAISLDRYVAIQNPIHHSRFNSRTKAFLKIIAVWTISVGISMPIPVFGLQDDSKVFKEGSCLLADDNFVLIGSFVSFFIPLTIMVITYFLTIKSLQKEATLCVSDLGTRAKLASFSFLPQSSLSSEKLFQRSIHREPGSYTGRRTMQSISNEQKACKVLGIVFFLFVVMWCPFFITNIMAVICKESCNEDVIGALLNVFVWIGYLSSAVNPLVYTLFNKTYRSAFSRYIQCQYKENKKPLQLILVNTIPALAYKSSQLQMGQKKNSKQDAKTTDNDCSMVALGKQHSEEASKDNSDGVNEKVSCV

Assay [11] shares this target. As to the kind of experiment: 5-hydroxytryptamine receptor 2A (HTR2A) small molecule agonists, cell-based qHTS assay (AID 1963587). Also: nearly all actives have a fitted effect of over 30% in size. The method in brief:
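HTR2A-CHO cells, plated 18 h at 37 C/5% CO2, dye-loaded 1 h at 37 C; compounds in DMSO added by pin tool (agonist mode). Intracellular calcium flux read as kinetic fluorescence on FDSS over 2 min at 1 s intervals.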

Assay [12] concerns the target Muscarinic acetylcholine receptor M1 (Homo sapiens) (UniProt P11229). As to the kind of experiment: Cholinergic receptor muscarinic 1 (CHRM1) small molecule antagonists, cell-based qHTS assay (AID 1963588). Also: nearly all actives have a fitted effect of over 40% in size. Summed up:
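CHRM1-CHO calcium-flux assay, antagonist mode. Cells were seeded 18 h, dye-loaded 1 h at 37 C and given compound for 5 min at RT, then acetylcholine was added at 50nM. FDSS fluorescence was read 3 min; 15 concentrations, three runs.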

Assay [13] has the same target. In words: Cholinergic receptor muscarinic 1 (CHRM1) small molecule agonists, cell-based qHTS assay (AID 1963589). Also: nearly all actives have a fitted effect of over 35% in size. Summed up:
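Stable CHRM1-CHO cells (human receptor) were incubated 18 h, dye-loaded for 1 h at 37 C and exposed to test compounds for agonist activity, with calcium-dependent fluorescence followed kinetically.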

Assay [14] can be described thus: cAMP Responsive Elements (CRE) small molecule agonists, cell-based qHTS assay (AID 1963590). The method in brief: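 FRET-based beta-lactamase readout (LiveBLAzer B/G, 2 h RT) quantified CRE activation in HEK 293T CRE-bla cells after 3 h treatment with DMSO-dissolved compounds.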
Assay [15] in a line: cAMP Responsive Elements (CRE) small molecule antagonists, cell-based qHTS assay (AID 1963591; active = well fitted inhibition curve with a large enough effect in the signal ratio in the repeat runs, not every such curve was filed as active; the % refers to the signal ratio). Summed up: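 qHTS in CRE-bla HEK 293T cells: compound in DMSO, then 0.25 uM NKH477 (final), 3 h at 37 °C/5% CO2; beta-lactamase FRET read-out after 2 h substrate incubation.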
Assay [16] concerns the target Beta-2 adrenergic receptor (Homo sapiens) (UniProt P07550). In words: Adrenergic beta2 receptor (ADRB2) small molecule antagonists, cell-based qHTS assay (AID 1963592). Also: series mostly up to about 92 µM; nearly all actives have a fitted effect of over 50% in size. Summed up: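 Cells (CHO, stable ADRB2 overexpression) incubated 18-20hr at 37C; compounds added from DMSO; agonist mix (1nM isoproterenol, 100uM IBMX, 25uM Ro-20-1724) added; 0.5hr RT; d2-cAMP and anti-cAMP-cryptate added; 1hr RT; 665/615 nm read.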

In assay [17] the target is D(2) dopamine receptor (Homo sapiens) (UniProt P14416). In words: Dopamine D2 receptor (DRD2) small molecule agonists, cell-based qHTS assay (AID 1963594). Also: nearly all actives have a fitted effect of over 35% in size. Summed up: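 HEK293 cells stably expressing DRD2 were cultured 24 h at 37 C, then given Ro20-1724 (0.1 mM final) and compounds for 10 min at room temperature. NKH477 (200nM) was then added for 30 min. cAMP was read by HTRF.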
Chain of D(2) dopamine receptor (Homo sapiens) (P14416 whole entry, looked up): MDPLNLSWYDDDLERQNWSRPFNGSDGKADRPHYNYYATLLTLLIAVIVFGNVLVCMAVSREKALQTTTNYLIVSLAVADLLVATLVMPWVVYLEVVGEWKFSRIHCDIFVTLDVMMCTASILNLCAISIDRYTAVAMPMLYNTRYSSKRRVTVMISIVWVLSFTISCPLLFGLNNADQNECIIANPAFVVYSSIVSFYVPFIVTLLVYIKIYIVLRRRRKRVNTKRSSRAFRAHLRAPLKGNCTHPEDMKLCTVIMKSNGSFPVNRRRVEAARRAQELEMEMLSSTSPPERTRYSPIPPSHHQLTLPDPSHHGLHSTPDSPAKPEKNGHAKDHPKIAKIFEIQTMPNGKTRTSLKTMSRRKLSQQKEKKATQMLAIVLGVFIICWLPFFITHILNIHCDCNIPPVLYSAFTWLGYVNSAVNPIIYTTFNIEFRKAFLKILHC

The target is the same in assay [18]. As to the kind of experiment: Dopamine D2 receptor (DRD2) small molecule antagonists, cell-based qHTS assay (AID 1963595; active = well fitted inhibition curve with a large enough effect in the signal ratio in the repeat runs, with a control signal flat; the % refers to the signal ratio; also: potency is read from the fitted curve at half-maximal effect). The method in brief: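 DRD2-HEK293; 0.1 mM Ro20-1724; cpd 10 min RT; NKH477 200 nM + quinpirole 12 nM, 30 min RT; HTRF cAMP (cAMP-d2/anti-cAMP cryptate), 665/620 nm ratio after 1 h.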
Assay [19] addresses KiSS-1 receptor (Homo sapiens) (UniProt Q969F8). As to the kind of experiment: Human kisspeptin (KISS1R) small molecule agonists, calcium flux assay in KISS1R-HEK293 cells (AID 1920064; active = well fitted curve in the direction sought with a large enough effect in the repeat runs; an effect the other way counts as inactive or inconclusive). The method in brief: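 Intracellular calcium mobilization in KISS1R-HEK293 cells was recorded by fluorescence (Ex/Em 480/540) for 3 min following compound addition to cells pre-loaded 1 h with calcium dye.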

For assay [20], the target named is Beta-2 adrenergic receptor (Homo sapiens) (UniProt P07550). As to the kind of experiment: Adrenergic beta2 receptor (ADRB2) small molecule agonists, cell-based qHTS assay (AID 1963593).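 Also: CHO cells stably overexpressing human ADRB2.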 Summed up: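 CHO cells stably over-expressing ADRB2 were plated overnight at 37C, then dosed with compounds plus a stimulation mix containing 100uM IBMX and 25uM Ro-20-1724 for 0.5hr at room temperature. cAMP was measured by HTRF competition, 1hr.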
Chain of Beta-2 adrenergic receptor (Homo sapiens) (P07550 whole entry, looked up): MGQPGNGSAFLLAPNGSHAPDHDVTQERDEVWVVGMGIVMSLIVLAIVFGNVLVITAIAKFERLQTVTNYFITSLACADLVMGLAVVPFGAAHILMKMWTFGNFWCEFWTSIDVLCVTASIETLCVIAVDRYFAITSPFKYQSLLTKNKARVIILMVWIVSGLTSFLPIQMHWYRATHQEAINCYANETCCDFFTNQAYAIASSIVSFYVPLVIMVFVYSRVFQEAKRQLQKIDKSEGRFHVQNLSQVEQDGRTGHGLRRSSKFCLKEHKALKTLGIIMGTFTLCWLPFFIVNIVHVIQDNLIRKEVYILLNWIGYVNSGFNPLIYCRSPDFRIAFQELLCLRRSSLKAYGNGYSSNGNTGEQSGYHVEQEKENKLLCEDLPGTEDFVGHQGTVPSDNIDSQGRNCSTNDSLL

Chain of Muscarinic acetylcholine receptor M1 (Homo sapiens) (P11229 whole entry, looked up): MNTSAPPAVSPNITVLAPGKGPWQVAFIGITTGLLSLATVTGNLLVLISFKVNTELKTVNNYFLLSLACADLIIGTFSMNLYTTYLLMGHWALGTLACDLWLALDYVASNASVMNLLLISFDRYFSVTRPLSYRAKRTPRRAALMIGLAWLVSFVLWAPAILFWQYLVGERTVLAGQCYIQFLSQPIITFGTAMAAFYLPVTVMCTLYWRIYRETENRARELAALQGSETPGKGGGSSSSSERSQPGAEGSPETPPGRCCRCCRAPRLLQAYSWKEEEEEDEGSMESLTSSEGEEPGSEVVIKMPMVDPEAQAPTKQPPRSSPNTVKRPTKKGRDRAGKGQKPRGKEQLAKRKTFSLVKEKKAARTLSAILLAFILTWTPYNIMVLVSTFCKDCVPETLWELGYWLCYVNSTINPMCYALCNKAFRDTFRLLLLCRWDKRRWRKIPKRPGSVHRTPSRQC
Chain of KiSS-1 receptor (Homo sapiens) (Q969F8 whole entry, looked up): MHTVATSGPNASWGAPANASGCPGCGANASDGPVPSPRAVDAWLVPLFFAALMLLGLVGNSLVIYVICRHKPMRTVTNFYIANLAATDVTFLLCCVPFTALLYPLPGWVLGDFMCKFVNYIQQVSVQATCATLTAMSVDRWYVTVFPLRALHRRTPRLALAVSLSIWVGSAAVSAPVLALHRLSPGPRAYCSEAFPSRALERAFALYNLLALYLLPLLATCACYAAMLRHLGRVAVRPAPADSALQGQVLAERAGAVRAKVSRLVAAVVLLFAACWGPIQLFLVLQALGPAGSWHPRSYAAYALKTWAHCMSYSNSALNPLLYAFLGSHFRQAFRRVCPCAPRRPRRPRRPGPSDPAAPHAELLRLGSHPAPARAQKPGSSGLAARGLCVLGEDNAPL

With `O=C(CCCN1CCC(O)(c2cccc(C(F)(F)F)c2)CC1)c1ccc(F)cc1`, the Potency entry in assay [1], in [2], in assay [3], in assay [4], in assay [5] and in [6] was “inactive” throughout. Also, the Potency entry in assay [7], in assay [8], in [9], in assay [11], in [12] and in [13] was “inactive” throughout. In addition, the Potency result in assay [14], in [15], in assay [16] and in [17] was “inactive” each time. In addition, the Potency in [10] was 0.365 µM (active); in assay [18] it was 0.0042 µM (active).
As for `CCN(CC)CCOc1ccc(/C(=C(\Cl)c2ccccc2)c2ccccc2)cc1`, the Potency in assay [1] is 22.1 µM (active) and 29.8 µM (active); in [6] it was 33.1 µM (active) and inactive. Also, the Potency result in [2], in [19], in assay [3], in assay [7], in [8] and in assay [17] was “inactive” in each case.
As for `C[C@]12CC[C@@H]3c4ccc(O)cc4CC[C@H]3[C@@H]1CCC2=O`, the Potency entry in assay [1], in [2], in assay [19], in assay [6], in assay [7] and in assay [16] was “inactive” throughout. In addition, in [17], the Potency result was “inactive”.
In the case of `CC1COc2ccccc2N1C(=O)C(Cl)Cl` (configuration not stated), the Potency result in [1], in assay [2], in assay [19], in assay [3], in [6] and in assay [7] was “inactive” each time. The Potency result in assay [10], in assay [11], in assay [12], in assay [13], in assay [15] and in assay [16] was “inactive” in each case. Besides, the Potency entry in assay [20], in assay [17] and in assay [18] was “inactive” in each case.
In the case of `C/C=C/C(=O)CCCC`, the Potency entry in assay [1], in [2], in assay [3], in [4], in assay [5] and in assay [6] was “inactive” in each case. The Potency entry in assay [7], in [8], in assay [9], in assay [10], in assay [12] and in assay [13] was “inactive” in each case. The Potency entry in assay [14], in [15], in assay [16], in [17] and in assay [18] was “inactive” each time.
Consider `Nc1ccc(O)cc1`, for which the Potency in assay [1] was 71.2 µM (active) and inactive. Besides, the Potency entry in [2], in assay [19], in assay [6], in assay [7], in assay [8] and in assay [12] was “inactive” throughout. Further, the Potency result in assay [13], in assay [15], in assay [16], in assay [20], in assay [17] and in assay [18] was “inactive” in each case.
With `COc1cccc2c1C(=O)c1c(O)c3c(c(O)c1C2=O)C[C@@](O)(C(C)=O)C[C@@H]3O[C@H]1C[C@H](N)[C@H](O)[C@H](C)O1`, the Potency was 6.15 µM (active) and 2.37 µM (active) in [1]; 34.9 µM (active) in [2]. For the same compound, the Potency result in assay [3] is “inactive”.
As to `CCC(=O)O[C@H]1[C@H](O[C@@H]2[C@@H](C)[C@H](O[C@H]3C[C@@](C)(OC)[C@@H](O)[C@H](C)O3)[C@@H](C)C(=O)O[C@H](CC)[C@@](C)(O)[C@H](O)[C@@H](C)C(=O)[C@H](C)C[C@@]2(C)O)O[C@H](C)C[C@@H]1N(C)C`, the Potency entry in [1], in [2], in [19], in assay [3], in [6] and in assay [7] was “inactive” throughout. The Potency entry in assay [8], in assay [14], in assay [15], in [16], in assay [20] and in assay [17] was “inactive” in each case. Besides, the Potency result in assay [18] was “inactive”.
On to `CCCCCCCCC(=O)OCC`, for which the Potency result in assay [1], in [2], in [3], in assay [4], in assay [5] and in [6] was “inactive” each time. The Potency entry in assay [7], in assay [8], in assay [9], in [10], in [12] and in [13] was “inactive” throughout. Moreover, the Potency entry in [14], in assay [15], in assay [16], in [20] and in assay [18] was “inactive” throughout.
For the compound `CCN(CCO)c1cccc(C)c1`, the Potency result in assay [1], in assay [2], in assay [3], in assay [4], in assay [5] and in assay [6] was “inactive” throughout. Besides, the Potency entry in [8], in assay [9], in assay [10], in assay [11], in assay [12] and in assay [13] was “inactive” throughout. The Potency result in assay [14], in assay [16], in assay [17] and in [18] was “inactive” each time.
